# Many of the other results were omitted from the sample, so the strongest signals are more common in it than they were.
# B1: SUN4 (Saccharomyces cerevisiae), P53616 (protein)
# chain: MGSSHHHHHHSSGLVPRGSHNGSIYGDLADFSGPYEKFEDGTIPCGQFPSGQGVIPISWLDEGGWSGVENTDTSTGGSCKEGSYCSYACQPGMSKTQWPSDQPSDGRSIGGLLCKDGYLYRSNTDTDYLCEWGVDAAYVVSELSNDVAICRTDYPGTENMVIPTYVQAGDSLPLTVVDQDTYYTWQGLKTSAQYYVNNAGISVEDACVWGSSSSGVGNWAPLNFGAGSSDGVAYLSLIPNPNNGNALNFNVKIVAADDSSTVNGECIYENGSFSGGSDGCTVSVTAGKAKFVLYN
# Key:
# Experiment in all cases: glycan array binding signal (z-score within array); higher = stronger binding
# Conditions in all cases: glycan notation: IUPAC condensed, linker removed
# [1] = target: Fuc(a1-2)Gal(b1-3)GalNAc(b1-3)Gal(a1-4)Gal(b1-4)Glc
# How it was run: (§1)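 Glycan array data were curated from 3228 arrays in the Consortium for Functional Glycomics database and kept only where the protein sequence was available. Glycan names were converted to IUPAC-condensed notation, and columns mapping to the same glycan were averaged. The binding signal is a within-array Z-score, averaged across arrays of the same protein sequence at different concentrations or buffers and across linkers. Negative Z-scores can be read as non-binding.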
# [2] = target: Fuc(a1-2)Gal(b1-3)[Fuc(a1-4)]GlcNAc
# How it was run: as §1
# [3] = target: Fuc(a1-2)Gal(b1-3)[Fuc(a1-4)]GlcNAc(b1-2)Man(a1-3)[Fuc(a1-2)Gal(b1-3)[Fuc(a1-4)]GlcNAc(b1-2)Man(a1-3)]Man(b1-4)GlcNAc(b1-4)GlcNAc
# How it was run: as §1
# [4] = target: Fuc(a1-2)Gal(b1-3)[Fuc(a1-4)]GlcNAc(b1-3)[Gal(b1-4)GlcNAc(b1-6)]Gal(b1-4)Glc
# How it was run: as §1
# [5] = target: Fuc(a1-2)Gal(b1-4)GlcNAc(b1-2)Man
# How it was run: as §1
# [6] = target: Fuc(a1-2)[Gal(a1-3)]Gal(b1-3)GlcNAc(b1-6)GalNAc
# How it was run: as §1
# [7] = target: Fuc(a1-2)[Gal(a1-3)]Gal(b1-4)[Fuc(a1-3)]GlcNAc(b1-3)GalNAc
# How it was run: as §1
# [8] = target: Fuc(a1-2)[GalNAc(a1-3)]Gal(b1-3)GlcNAc(b1-6)GalNAc
# How it was run: as §1
# [9] = target: Fuc(a1-2)[GalNAc(a1-3)]Gal(b1-4)Glc
# How it was run: as §1
# [10] = target: Gal(a1-3)Gal(b1-3)GlcNAc(b1-2)Man(a1-3)[Gal(a1-3)Gal(b1-3)GlcNAc(b1-2)Man(a1-6)]Man(b1-4)GlcNAc(b1-4)GlcNAc
# How it was run: as §1
# [11] = target: Gal(a1-3)Gal(b1-3)[Fuc(a1-4)]GlcNAc(b1-2)Man(a1-3)[Gal(a1-3)Gal(b1-3)[Fuc(a1-4)]GlcNAc(b1-2)Man(a1-6)]Man(b1-4)GlcNAc(b1-4)GlcNAc
# How it was run: as §1
# [12] = target: Gal(a1-3)Gal(b1-4)[Fuc(a1-3)]GlcNAc(b1-2)Man(a1-3)[Gal(a1-3)Gal(b1-4)[Fuc(a1-3)]GlcNAc(b1-2)Man(a1-6)]Man(b1-4)GlcNAc(b1-4)GlcNAc
# How it was run: as §1
# [13] = target: Gal(a1-4)Gal(b1-4)GlcNAc(b1-3)Gal(b1-4)Glc
# How it was run: as §1
# Gal(a1-6)Glc = target: Gal(a1-6)Glc
# How it was run: as §1
# Gal(b1-3)GalNAc(b1-3)Gal = target: Gal(b1-3)GalNAc(b1-3)Gal
# How it was run: as §1
# [14] = target: Gal(b1-3)GalNAc(b1-3)Gal(a1-4)Gal(b1-4)Glc
# How it was run: as §1
# [15] = target: Gal(b1-3)GlcNAc(b1-2)Man(a1-3)[Gal(b1-3)GlcNAc(b1-2)Man(a1-6)]Man(b1-4)GlcNAc(b1-4)[Fuc(a1-6)]GlcNAc
# How it was run: as §1
# [16] = target: Gal(b1-3)GlcNAc(b1-3)Gal(b1-4)GlcNAc(b1-2)Man(a1-3)[Gal(b1-3)GlcNAc(b1-3)Gal(b1-4)GlcNAc(b1-2)Man(a1-6)]Man(b1-4)GlcNAc(b1-4)GlcNAc
# How it was run: as §1
# [17] = target: Gal(b1-3)GlcNAc(b1-3)Gal(b1-4)[Fuc(a1-3)]GlcNAc(b1-6)[Gal(b1-3)GlcNAc(b1-3)]Gal(b1-4)Glc
# How it was run: as §1
# [18] = target: Gal(b1-3)GlcNAc(b1-3)GalNAc
# How it was run: as §1
# [19] = target: Gal(b1-3)GlcNAc(b1-6)[Gal(b1-3)]GalNAc
# How it was run: as §1
# [20] = target: Gal(b1-3)[Fuc(a1-4)]GlcNAc(b1-6)GalNAc
# How it was run: as §1
# Gal(b1-4)Glc6S = target: Gal(b1-4)Glc6S
# How it was run: as §1
# [21] = target: Gal(b1-4)GlcNAc(b1-2)Man(a1-3)[Gal(b1-4)GlcNAc(b1-2)Man(a1-6)]Man(b1-4)GlcNAc(b1-4)[Fuc(a1-6)]GlcNAc
# How it was run: as §1
# [22] = target: Gal(b1-4)GlcNAc(b1-2)[Gal(b1-4)GlcNAc(b1-4)]Man(a1-3)[GlcNAc(b1-4)][Gal(b1-4)GlcNAc(b1-2)Man(a1-6)]Man(b1-4)GlcNAc(b1-4)GlcNAc
# How it was run: as §1
# [23] = target: Gal(b1-4)GlcNAc(b1-3)Gal(b1-4)GlcNAc(b1-2)Man(a1-3)[Gal(b1-4)GlcNAc(b1-3)Gal(b1-4)GlcNAc(b1-2)Man(a1-6)]Man(b1-4)GlcNAc(b1-4)GlcNAc
# How it was run: as §1
# [24] = target: Gal(b1-4)GlcNAc(b1-3)Gal(b1-4)GlcNAc(b1-2)Man(a1-3)[Gal(b1-4)GlcNAc(b1-3)Gal(b1-4)GlcNAc(b1-2)Man(a1-6)]Man(b1-4)GlcNAc(b1-4)[Fuc(a1-6)]GlcNAc
# How it was run: as §1
binder,measurement,setting,value
B1,glycan array binding signal (z-score),[1],0.954
same,glycan array binding signal (z-score),[2],-0.752
same,glycan array binding signal (z-score),[3],-0.207
same,glycan array binding signal (z-score),[4],0.297
same,glycan array binding signal (z-score),[5],0.324
same,glycan array binding signal (z-score),[6],-0.368
same,glycan array binding signal (z-score),[7],-0.487
same,glycan array binding signal (z-score),[8],-0.525
same,glycan array binding signal (z-score),[9],-0.935
same,glycan array binding signal (z-score),[10],1.63
same,glycan array binding signal (z-score),[11],1.91
same,glycan array binding signal (z-score),[12],3.09
same,glycan array binding signal (z-score),[13],-0.077
same,glycan array binding signal (z-score),Gal(a1-6)Glc,-1.22
same,glycan array binding signal (z-score),Gal(b1-3)GalNAc(b1-3)Gal,-0.668
same,glycan array binding signal (z-score),[14],0.295
same,glycan array binding signal (z-score),[15],-0.257
same,glycan array binding signal (z-score),[16],0.342
same,glycan array binding signal (z-score),[17],-0.488
same,glycan array binding signal (z-score),[18],-0.163
same,glycan array binding signal (z-score),[19],0.101
same,glycan array binding signal (z-score),[20],0.835
same,glycan array binding signal (z-score),Gal(b1-4)Glc6S,-0.03
same,glycan array binding signal (z-score),[21],0.829
same,glycan array binding signal (z-score),[22],0.208
same,glycan array binding signal (z-score),[23],2.66
same,glycan array binding signal (z-score),[24],2

# From the supplement of paper PMC8728848
